Rows were chosen to be rich in hits. Some 2.4% of all compounds tested hit in one or more screens of this group.
PKM2 act = qHTS Assay for Activators of Human Muscle isoform 2 Pyruvate Kinase | hit rate 0.34% among 260,000 | AID 1631, 2009 | Potency, µM (titrated, usually from 57.5 µM), hits mostly activators | Pyruvate kinase PKM (Homo sapiens), P14618 | purified PKM2, Kinase-Glo ATP luminescence, activation; response scale: 0% is enzyme alone, no compound; further: nearly all actives have a fitted effect of over 55% in size
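Purified hPK-M2 (>95% pure) converted ADP (0.1 mM final) to ATP with 0.5 mM PEP in 50 mM imidazole pH7.2, KCl, MgCl2, Tween 20, BSA; 1 h at room temperature. ATP detected by Kinase-Glo luminescence.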
Tb PFK inh = qHTS Assay to Find Inhibitors of T. brucei phosphofructokinase; ATP-dependent 6-phosphofructokinase (Trypanosoma brucei brucei), O15648; T. brucei PFK, ADP-Glo luminescence; Potency, µM (doses to about 57.5 µM), usual class: inhibitors; hit rate 0.17% among 330,000; further: nearly all actives have a fitted effect of over 60% in size
Target sequence (O15648 whole entry, looked up): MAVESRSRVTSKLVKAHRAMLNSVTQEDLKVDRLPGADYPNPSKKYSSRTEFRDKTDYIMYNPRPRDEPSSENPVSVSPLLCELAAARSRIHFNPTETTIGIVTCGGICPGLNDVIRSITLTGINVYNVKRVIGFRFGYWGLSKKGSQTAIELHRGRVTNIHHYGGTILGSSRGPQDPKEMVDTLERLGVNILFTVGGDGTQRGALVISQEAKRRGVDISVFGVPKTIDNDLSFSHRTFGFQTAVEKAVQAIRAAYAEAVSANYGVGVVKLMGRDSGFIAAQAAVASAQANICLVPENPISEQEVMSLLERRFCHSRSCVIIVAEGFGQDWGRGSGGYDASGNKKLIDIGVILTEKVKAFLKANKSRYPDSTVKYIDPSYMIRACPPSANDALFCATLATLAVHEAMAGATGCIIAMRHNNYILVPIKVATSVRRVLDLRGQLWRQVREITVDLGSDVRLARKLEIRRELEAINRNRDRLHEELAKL
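ADP-Glo luminescence quantified ADP after 45 min at room temperature, with 1.25 nM T. brucei PFK, 0.1 mM ATP and 0.5 mM fructose-6-phosphate in pH 8.0 TEA buffer. qHTS titrations up to 57 µM; curves classified by quality.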
Tb PGK inh = qHTS Assay to Find Inhibitors of Phosphoglycerate Kinase; Phosphoglycerate kinase, glycosomal (Trypanosoma brucei brucei), P07378; PGK/GAPDH coupled, Kinase-Glo luminescence, 60 min; Potency, µM (series often up to 57.5 µM), hits mostly inhibitors; hit rate 0.043% among 380,000; further: nearly all actives have a fitted effect of over 60% in size
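Luminescent ATP detection (Kinase-Glo Plus) follows a 60-minute room-temperature incubation, with wells lacking PGK as controls. Buffer: 100 mM TEA (pH 7.6), 5 mM MgCl2, 0.01% Tween-20. Coupling enzyme GAPDH (100 nM final) supplies unstable 1,3-BPG in-well.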
ELG1 DNA repair = qHTS screen for small molecules that inhibit ELG1-dependent DNA repair in human embryonic kidney (HEK293T) cells expressing luciferase-tagged ELG1. HEK293T ELG1-luciferase reporter, luminescence, 16 h; DNA damage induced by 5-fluorouridine. Potency, µM (series often up to 46.1 µM), most hits filed as inhibitors. hit rate 2.3% among 330,000. AID 504467, 2011; further: nearly all actives have a fitted effect of over 55% in size
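Cells (2,000 per well) received 5-fluorouridine plus test compound or DMSO and were incubated 16 hr at 37 °C, 5% CO2. Luciferase activity was read by luminescence 30 min after ONE-Glo addition; signal suppression marked inhibition of damage-induced ELG1 function.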
Rango dissoc inh = qHTS Assay for Inhibitors of RanGTP induced Rango (Ran-regulated importin-beta cargo) - Importin beta complex dissociation. Snurportin-1 (Homo sapiens) + GTP-binding nuclear protein Ran (Homo sapiens) + Importin …. Biochemical FRET Rango-importin beta, RanGTP-induced dissociation. Potency, µM (highest dose often 46.1 µM). hit rate 0.071% among 340,000; calls by dose curve; further: nearly all actives have a fitted effect of over 45% in size
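FRET read at 45 min, room temperature: inhibitors block the CFP/YFP signal rise when RanGTP (0.6 uM Ran, 2 mM GTP, 0.2 uM RCC1) frees Rango (0.1 uM) from importin beta (0.25 uM). Pre-read after 5 min compound exposure flags interference.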
Rango-impB inh = qHTS Assay for Inhibitors of Rango (Ran-regulated importin-beta cargo) - Importin beta complex formation | Rango CFP/YFP FRET sensor + importin beta, 45 min | Potency, µM (series often up to 92.2 µM) | hit rate 0.031% among 340,000 | AID 540263, 2011; calls by dose curve; further: nearly all actives have a fitted effect of over 15% in size
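FRET biosensor (snurportin 1 IBB flanked by EYFP and cerulean), 50 nM, with compound 5 min, then 0.125 microM importin beta in PBS, 1 mM DTT, 0.02% Tween-20, 0.1% BSA. CFP/YFP ratio read after 45 min at room temperature; pre-read flags interference.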
Large screens that a line does not name were inactive. Unless noted, the call rests on the fitted dose curve; in most records, active means well fitted curve in the direction sought with a large enough effect; inconclusive means small, poorly fitted or top-dose-only effect, or another doubt; inactive means no such curve, though single readings can be large; an effect the other way counts as inactive or inconclusive.

O=C(Nc1cccnc1)c1ccc(Cl)c(S(=O)(=O)N2CCCCCC2)c1	ELG1 DNA repair 21µM
COc1cc(CC(=O)OCC(=O)Nc2sccc2C(N)=O)cc(OC)c1OC	Tb PFK inh inconclusive, ELG1 DNA repair 7.3µM
COc1ccc(C(C(=O)NCC2CCCO2)N(C(=O)c2snc(C(N)=O)c2N)c2ccc(C)cc2)cc1OC (stereo not given)	none
CCc1noc(C)c1C(=O)Nc1sc(C(=O)N(C)C)c(C)c1C#N	none (no result: PKM2 act, Tb PFK inh, ELG1 DNA repair)
CCNc1nc(Nc2ccc(C)c(Cl)c2)c2cnn(C)c2n1	ELG1 DNA repair 9.2µM, Rango-impB inh inconclusive (no result: PKM2 act)
COc1cc(/C=C/c2ccc3cccc([N+](=O)[O-])c3n2)ccc1OCC#N	ELG1 DNA repair 23µM
O=S(=O)(c1cccc(S(=O)(=O)N2CCCC2)c1)c1cccc(S(=O)(=O)N2CCCC2)c1	ELG1 DNA repair 21µM, Rango-impB inh inconclusive
COc1cccc2sc(N(Cc3cccnc3)C(=O)C3COc4ccccc4O3)nc12 (stereo not given)	none (no result: PKM2 act, Tb PFK inh, ELG1 DNA repair, Rango dissoc inh, Rango-impB inh)
Cc1ccc(C(=O)c2cn(Cc3ccccc3C)c3nc(C)ccc3c2=O)cc1	none (no result: PKM2 act, Tb PFK inh, ELG1 DNA repair, Rango dissoc inh, Rango-impB inh)
O=C1CN(C(=O)COC(=O)CCS(=O)(=O)c2ccccc2Cl)c2ccccc2N1	Rango dissoc inh inconclusive (no result: PKM2 act)
CC1CCc2c(sc(NC(=O)c3ccccc3)c2C(=O)Nc2ccccc2)C1 (stereo not given)	none (no result: PKM2 act, Tb PFK inh, ELG1 DNA repair, Rango dissoc inh, Rango-impB inh)
CCN(Cc1ccc2c(c1)OCCO2)C(=O)CN1C(=O)NC2(CCc3ccccc32)C1=O (stereo not given)	none (no result: PKM2 act)
c1ccc2c(c1)ncn2Cc1nnc2sc(-c3ccc4c(c3)OCO4)nn12	PKM2 act 11µM
COc1ccc(Br)cc1/C=C/C(=O)Nc1ccc(C)cc1	ELG1 DNA repair 21µM
CCOC(=O)Cc1nn(CC)c(=O)c2ccccc12	none
CCOc1ccc(CCNC(=O)c2ccc3ccccc3n2)cc1OCC	Rango-impB inh inconclusive
CC#CC(=O)N1CCC(n2nccc2NC(=O)CCc2ccccc2)CC1	none (no result: PKM2 act, Tb PFK inh, ELG1 DNA repair, Rango dissoc inh, Rango-impB inh)
Cc1ccc(OCCn2cnc3cc([N+](=O)[O-])ccc3c2=O)cc1	ELG1 DNA repair 20.6µM
N=c1c(-c2nc3ccccc3[nH]2)cc(C(=O)c2cccs2)nn1-c1ccccc1	ELG1 DNA repair inconclusive
O=C(CSc1ccc2c(c1)OCCO2)Nc1ccccc1	none (no result: PKM2 act, Tb PFK inh, ELG1 DNA repair, Rango dissoc inh, Rango-impB inh)
CC(C)C(Cl)=NOC(=O)Nc1ccc(S(N)(=O)=O)cc1	none (no result: PKM2 act, Tb PFK inh, ELG1 DNA repair)
CN1CCCN(S(=O)(=O)c2ccc3ccccc3c2)CC1	PKM2 act 20µM
CC(C)S(=O)(=O)c1csc(NC(=O)Nc2cc(Cl)ccc2Cl)c1Cl	ELG1 DNA repair 21µM
COc1cc(Nc2nnc(C)s2)c(Cl)cc1Cl	none
COC(=O)CNC(=O)[C@@]1(C)C=C[C@@H](Cc2ccccc2)N1C(C)=O	none (no result: Tb PFK inh, Tb PGK inh, ELG1 DNA repair, Rango dissoc inh, Rango-impB inh)
COC(=O)c1ccc(NC(=O)c2cccc(N3C(=O)C4C5C=CC(C6CC56)C4C3=O)c2)cc1 (stereo not given)	ELG1 DNA repair inconclusive
COc1cccc(CC(=O)Nc2c(C(=O)N3CCN(c4ccccc4)CC3)oc3ccccc23)c1	none (no result: PKM2 act, Tb PFK inh, ELG1 DNA repair, Rango dissoc inh, Rango-impB inh)
